Paper PMC11006913

Tests used:
Test in all cases: PBM; 200 nM protein, PBS
Settings in all cases: dsDNA, one strand shown
HOXC9 [1] = biological target: HOXC9 (Homo sapiens, UniProt P31274 178-260, K195R)
HOXC9 [2] = biological target: HOXC9 (Homo sapiens, UniProt P31274 178-260)
HOXC9 [3] = biological target: HOXC9 (Homo sapiens, UniProt P31274 178-260, R193K)
HOXC9 [4] = biological target: HOXC9 (Homo sapiens, UniProt P31274 178-260, R222W)
PROP1 [5] = biological target: PROP1 (Homo sapiens, UniProt O75360 56-141)
PROP1 [6] = biological target: PROP1 (Homo sapiens, UniProt O75360 56-141, R99H)
PROP1 [7] = biological target: PROP1 (Homo sapiens, UniProt O75360 56-141, F88S)
Chain of PROP1 (Homo sapiens, UniProt O75360 56-141, F88S) (O75360 56-141 F88S): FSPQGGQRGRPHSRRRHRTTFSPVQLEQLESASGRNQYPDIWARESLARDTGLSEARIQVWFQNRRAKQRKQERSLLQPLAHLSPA

Chain of HOXC9 (Homo sapiens, UniProt P31274 178-260, R222W) (P31274 178-260 R222W): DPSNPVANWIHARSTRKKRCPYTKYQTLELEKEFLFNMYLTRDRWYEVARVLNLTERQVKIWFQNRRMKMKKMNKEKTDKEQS
Chain of HOXC9 (Homo sapiens, UniProt P31274 178-260, R193K) (P31274 178-260 R193K): as the sequence (P31274 178-260 R222W) above, with R16K, W45R counted along it
Chain of HOXC9 (Homo sapiens, UniProt P31274 178-260) (P31274 178-260): as the sequence (P31274 178-260 R222W) above, with W45R counted along it
Chain of HOXC9 (Homo sapiens, UniProt P31274 178-260, K195R) (P31274 178-260 K195R): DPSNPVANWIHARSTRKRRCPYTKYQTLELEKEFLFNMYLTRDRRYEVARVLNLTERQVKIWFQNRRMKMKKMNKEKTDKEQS
Chain of PROP1 (Homo sapiens, UniProt O75360 56-141, R99H) (O75360 56-141 R99H): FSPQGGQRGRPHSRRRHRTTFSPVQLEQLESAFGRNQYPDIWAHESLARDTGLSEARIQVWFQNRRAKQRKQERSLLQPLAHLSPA
Chain of PROP1 (Homo sapiens, UniProt O75360 56-141) (O75360 56-141): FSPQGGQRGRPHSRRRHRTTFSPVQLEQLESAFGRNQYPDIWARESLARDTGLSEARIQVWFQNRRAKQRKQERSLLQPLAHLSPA

Sequence | binding signal (HOXC9 [1]) | binding signal (HOXC9 [2]) | binding signal (HOXC9 [3]) | binding signal (HOXC9 [4]) | binding signal (PROP1 [5]) | binding signal (PROP1 [6]) | binding signal (PROP1 [7])
GCCCCAGC | 9.66 upbm affinity estimate (log intensity, higher = more binding, comparable within an allelic series) | 9.84 upbm affinity estimate (log intensity, higher = more binding, comparable within an allelic series) | 9.62 upbm affinity estimate (log intensity, higher = more binding, comparable within an allelic series) | 9.7 upbm affinity estimate (log intensity, higher = more binding, comparable within an allelic series) |  |  | 
AGCCGACC | 9.56 upbm affinity estimate (log intensity, higher = more binding, comparable within an allelic series) | 9.71 upbm affinity estimate (log intensity, higher = more binding, comparable within an allelic series) | 9.61 upbm affinity estimate (log intensity, higher = more binding, comparable within an allelic series) | 9.74 upbm affinity estimate (log intensity, higher = more binding, comparable within an allelic series) |  |  | 
AGGGGGTG | 9.33 upbm affinity estimate (log intensity, higher = more binding, comparable within an allelic series) | 9.51 upbm affinity estimate (log intensity, higher = more binding, comparable within an allelic series) | 9.39 upbm affinity estimate (log intensity, higher = more binding, comparable within an allelic series) | 9.42 upbm affinity estimate (log intensity, higher = more binding, comparable within an allelic series) |  |  | 
TGATTGCA | 11.1 upbm affinity estimate (log intensity, higher = more binding, comparable within an allelic series) | 11 upbm affinity estimate (log intensity, higher = more binding, comparable within an allelic series) | 11.2 upbm affinity estimate (log intensity, higher = more binding, comparable within an allelic series) |  |  |  | 
AGACCAGG | 9.63 upbm affinity estimate (log intensity, higher = more binding, comparable within an allelic series) | 9.68 upbm affinity estimate (log intensity, higher = more binding, comparable within an allelic series) | 9.61 upbm affinity estimate (log intensity, higher = more binding, comparable within an allelic series) | 9.71 upbm affinity estimate (log intensity, higher = more binding, comparable within an allelic series) |  |  | 
CGCATTTA | 11.1 upbm affinity estimate (log intensity, higher = more binding, comparable within an allelic series) | 11.2 upbm affinity estimate (log intensity, higher = more binding, comparable within an allelic series) | 11.2 upbm affinity estimate (log intensity, higher = more binding, comparable within an allelic series) |  |  |  | 
ATATGAAA | 11.4 upbm affinity estimate (log intensity, higher = more binding, comparable within an allelic series) | 11.3 upbm affinity estimate (log intensity, higher = more binding, comparable within an allelic series) | 11.4 upbm affinity estimate (log intensity, higher = more binding, comparable within an allelic series) |  |  |  | 
CACCATTA | 11.9 upbm affinity estimate (log intensity, higher = more binding, comparable within an allelic series) | 11.9 upbm affinity estimate (log intensity, higher = more binding, comparable within an allelic series) | 11.8 upbm affinity estimate (log intensity, higher = more binding, comparable within an allelic series) | 10.6 upbm affinity estimate (log intensity, higher = more binding, comparable within an allelic series) |  |  | 
CACTAATA | 11.3 upbm affinity estimate (log intensity, higher = more binding, comparable within an allelic series) | 11.4 upbm affinity estimate (log intensity, higher = more binding, comparable within an allelic series) | 11.4 upbm affinity estimate (log intensity, higher = more binding, comparable within an allelic series) |  |  |  | 
ACTAAATA | 11.6 upbm affinity estimate (log intensity, higher = more binding, comparable within an allelic series) | 11.5 upbm affinity estimate (log intensity, higher = more binding, comparable within an allelic series) | 11.6 upbm affinity estimate (log intensity, higher = more binding, comparable within an allelic series) |  |  |  | 
ATTATCGG | 11.3 upbm affinity estimate (log intensity, higher = more binding, comparable within an allelic series) | 11.5 upbm affinity estimate (log intensity, higher = more binding, comparable within an allelic series) | 11.4 upbm affinity estimate (log intensity, higher = more binding, comparable within an allelic series) |  |  |  | 
CTCACCAG | 9.79 upbm affinity estimate (log intensity, higher = more binding, comparable within an allelic series) | 9.75 upbm affinity estimate (log intensity, higher = more binding, comparable within an allelic series) | 9.75 upbm affinity estimate (log intensity, higher = more binding, comparable within an allelic series) | 9.9 upbm affinity estimate (log intensity, higher = more binding, comparable within an allelic series) |  |  | 
GGGCCCCC | 9.38 upbm affinity estimate (log intensity, higher = more binding, comparable within an allelic series) | 9.62 upbm affinity estimate (log intensity, higher = more binding, comparable within an allelic series) | 9.51 upbm affinity estimate (log intensity, higher = more binding, comparable within an allelic series) | 9.4 upbm affinity estimate (log intensity, higher = more binding, comparable within an allelic series) |  |  | 
CGGGAGCC | 9.62 upbm affinity estimate (log intensity, higher = more binding, comparable within an allelic series) | 9.73 upbm affinity estimate (log intensity, higher = more binding, comparable within an allelic series) | 9.62 upbm affinity estimate (log intensity, higher = more binding, comparable within an allelic series) | 9.69 upbm affinity estimate (log intensity, higher = more binding, comparable within an allelic series) | 6.62 upbm affinity estimate (log intensity, higher = more binding, comparable within an allelic series) | 6.7 upbm affinity estimate (log intensity, higher = more binding, comparable within an allelic series) | 6.53 upbm affinity estimate (log intensity, higher = more binding, comparable within an allelic series)
CCCCAGGG | 9.62 upbm affinity estimate (log intensity, higher = more binding, comparable within an allelic series) | 9.8 upbm affinity estimate (log intensity, higher = more binding, comparable within an allelic series) | 9.59 upbm affinity estimate (log intensity, higher = more binding, comparable within an allelic series) | 9.62 upbm affinity estimate (log intensity, higher = more binding, comparable within an allelic series) |  |  | 
CCTCCAGG | 9.43 upbm affinity estimate (log intensity, higher = more binding, comparable within an allelic series) | 9.47 upbm affinity estimate (log intensity, higher = more binding, comparable within an allelic series) | 9.34 upbm affinity estimate (log intensity, higher = more binding, comparable within an allelic series) | 9.67 upbm affinity estimate (log intensity, higher = more binding, comparable within an allelic series) |  |  | 
AGCCCGGC | 9.63 upbm affinity estimate (log intensity, higher = more binding, comparable within an allelic series) | 9.75 upbm affinity estimate (log intensity, higher = more binding, comparable within an allelic series) | 9.64 upbm affinity estimate (log intensity, higher = more binding, comparable within an allelic series) | 9.67 upbm affinity estimate (log intensity, higher = more binding, comparable within an allelic series) |  |  | 
AGGCTCCC | 9.39 upbm affinity estimate (log intensity, higher = more binding, comparable within an allelic series) | 9.56 upbm affinity estimate (log intensity, higher = more binding, comparable within an allelic series) | 9.51 upbm affinity estimate (log intensity, higher = more binding, comparable within an allelic series) | 9.47 upbm affinity estimate (log intensity, higher = more binding, comparable within an allelic series) |  |  | 
CTGCATAA | 11.2 upbm affinity estimate (log intensity, higher = more binding, comparable within an allelic series) | 11.1 upbm affinity estimate (log intensity, higher = more binding, comparable within an allelic series) | 11.2 upbm affinity estimate (log intensity, higher = more binding, comparable within an allelic series) |  |  |  | 
ATTGTATG | 11.1 upbm affinity estimate (log intensity, higher = more binding, comparable within an allelic series) | 11 upbm affinity estimate (log intensity, higher = more binding, comparable within an allelic series) | 11.1 upbm affinity estimate (log intensity, higher = more binding, comparable within an allelic series) |  |  |  | 
